Measured values as given in the supplement of paper PMC11732987, “Enantioselective OTUD7B fragment discovery through chemoproteomics screening and high-throughput optimisation” (Communications Chemistry, 2025).

How the values were obtained:
Assay in all cases: log2 ratio of Biotin-Ahx-Ub-VS probe labelling (fragment/DMSO); higher = less target engagement (more negative = stronger competition), active = hit call of the paper (q ≤ 0.05, log2 ratio ≤ -1)
Settings in all cases: compound concentration: 200 uM; treatment time: 3 h
USP19 = biological target: T1, USP19 (UniProt O94966)
T1 sequence (whole entry): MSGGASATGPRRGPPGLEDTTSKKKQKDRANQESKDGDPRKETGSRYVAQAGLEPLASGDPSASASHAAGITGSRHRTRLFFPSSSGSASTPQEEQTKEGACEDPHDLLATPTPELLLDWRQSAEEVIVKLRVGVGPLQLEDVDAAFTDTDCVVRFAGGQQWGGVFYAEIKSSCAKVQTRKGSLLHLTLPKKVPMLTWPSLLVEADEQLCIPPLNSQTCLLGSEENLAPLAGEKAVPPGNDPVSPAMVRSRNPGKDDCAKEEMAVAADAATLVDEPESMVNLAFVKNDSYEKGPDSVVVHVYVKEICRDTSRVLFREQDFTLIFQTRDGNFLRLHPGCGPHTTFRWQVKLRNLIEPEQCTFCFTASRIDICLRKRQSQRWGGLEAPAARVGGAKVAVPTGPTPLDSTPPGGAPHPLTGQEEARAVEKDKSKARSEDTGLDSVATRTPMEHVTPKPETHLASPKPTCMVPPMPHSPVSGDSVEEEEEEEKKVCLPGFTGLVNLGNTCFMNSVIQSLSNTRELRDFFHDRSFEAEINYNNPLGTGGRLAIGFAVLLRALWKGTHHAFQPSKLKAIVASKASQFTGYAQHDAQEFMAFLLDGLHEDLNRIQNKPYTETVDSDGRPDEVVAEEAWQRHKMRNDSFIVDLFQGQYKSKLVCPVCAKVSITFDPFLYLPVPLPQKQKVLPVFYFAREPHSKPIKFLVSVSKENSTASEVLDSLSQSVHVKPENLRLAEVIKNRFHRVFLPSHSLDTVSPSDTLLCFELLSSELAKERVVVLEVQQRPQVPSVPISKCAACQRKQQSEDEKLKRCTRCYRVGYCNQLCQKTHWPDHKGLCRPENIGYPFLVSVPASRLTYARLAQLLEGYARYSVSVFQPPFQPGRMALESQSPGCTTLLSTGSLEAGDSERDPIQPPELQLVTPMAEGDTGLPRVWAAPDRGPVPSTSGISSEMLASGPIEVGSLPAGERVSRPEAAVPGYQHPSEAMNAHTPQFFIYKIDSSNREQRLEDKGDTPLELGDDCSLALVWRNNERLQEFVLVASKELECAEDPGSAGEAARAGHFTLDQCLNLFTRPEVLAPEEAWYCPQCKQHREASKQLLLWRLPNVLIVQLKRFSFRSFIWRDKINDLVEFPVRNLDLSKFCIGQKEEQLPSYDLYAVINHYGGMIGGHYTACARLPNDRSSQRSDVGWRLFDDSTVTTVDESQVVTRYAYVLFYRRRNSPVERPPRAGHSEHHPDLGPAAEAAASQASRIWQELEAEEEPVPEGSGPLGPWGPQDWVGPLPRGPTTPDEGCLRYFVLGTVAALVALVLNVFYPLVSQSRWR
How it was run: (§1)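 Triplicate samples of HEK293T lysate, 495 µg each, received fragment at 200 µM or vehicle for 3 h, followed by Biotin-Ahx-Ub-VS (0.5 µM final) for 1 h. After NeutrAvidin enrichment of labelled DUBs and LysC/trypsin digestion, peptides were run by diaPASEF LC-MS/MS. The values are average log2 fragment/vehicle ratios from global-median-normalised Spectronaut label-free quantities, tested by unpaired t-test on proteins having ≥2 unique peptides.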

USP22 = biological target: T2, USP22 (UniProt Q9UPT9)
T2 sequence (whole entry): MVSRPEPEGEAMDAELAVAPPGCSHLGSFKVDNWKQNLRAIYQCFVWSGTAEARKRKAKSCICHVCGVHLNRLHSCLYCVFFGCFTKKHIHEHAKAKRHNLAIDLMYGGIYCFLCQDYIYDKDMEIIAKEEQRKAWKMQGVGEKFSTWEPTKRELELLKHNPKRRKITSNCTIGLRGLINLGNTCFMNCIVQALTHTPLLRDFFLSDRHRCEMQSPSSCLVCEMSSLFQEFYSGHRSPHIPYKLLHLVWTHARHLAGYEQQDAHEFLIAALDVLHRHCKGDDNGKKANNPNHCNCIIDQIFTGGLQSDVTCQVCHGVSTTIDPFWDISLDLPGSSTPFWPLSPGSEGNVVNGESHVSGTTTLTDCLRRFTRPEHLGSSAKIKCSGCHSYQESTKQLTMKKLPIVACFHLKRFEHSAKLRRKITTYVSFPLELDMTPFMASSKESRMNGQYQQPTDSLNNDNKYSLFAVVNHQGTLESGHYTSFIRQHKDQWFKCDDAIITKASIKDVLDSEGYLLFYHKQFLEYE
How it was run: as §1

USP24 = USP24 (UniProt Q9UPU5)
How it was run: as §1

USP25 = biological target: T3, USP25 (UniProt Q9UHP3)
T3 sequence (whole entry): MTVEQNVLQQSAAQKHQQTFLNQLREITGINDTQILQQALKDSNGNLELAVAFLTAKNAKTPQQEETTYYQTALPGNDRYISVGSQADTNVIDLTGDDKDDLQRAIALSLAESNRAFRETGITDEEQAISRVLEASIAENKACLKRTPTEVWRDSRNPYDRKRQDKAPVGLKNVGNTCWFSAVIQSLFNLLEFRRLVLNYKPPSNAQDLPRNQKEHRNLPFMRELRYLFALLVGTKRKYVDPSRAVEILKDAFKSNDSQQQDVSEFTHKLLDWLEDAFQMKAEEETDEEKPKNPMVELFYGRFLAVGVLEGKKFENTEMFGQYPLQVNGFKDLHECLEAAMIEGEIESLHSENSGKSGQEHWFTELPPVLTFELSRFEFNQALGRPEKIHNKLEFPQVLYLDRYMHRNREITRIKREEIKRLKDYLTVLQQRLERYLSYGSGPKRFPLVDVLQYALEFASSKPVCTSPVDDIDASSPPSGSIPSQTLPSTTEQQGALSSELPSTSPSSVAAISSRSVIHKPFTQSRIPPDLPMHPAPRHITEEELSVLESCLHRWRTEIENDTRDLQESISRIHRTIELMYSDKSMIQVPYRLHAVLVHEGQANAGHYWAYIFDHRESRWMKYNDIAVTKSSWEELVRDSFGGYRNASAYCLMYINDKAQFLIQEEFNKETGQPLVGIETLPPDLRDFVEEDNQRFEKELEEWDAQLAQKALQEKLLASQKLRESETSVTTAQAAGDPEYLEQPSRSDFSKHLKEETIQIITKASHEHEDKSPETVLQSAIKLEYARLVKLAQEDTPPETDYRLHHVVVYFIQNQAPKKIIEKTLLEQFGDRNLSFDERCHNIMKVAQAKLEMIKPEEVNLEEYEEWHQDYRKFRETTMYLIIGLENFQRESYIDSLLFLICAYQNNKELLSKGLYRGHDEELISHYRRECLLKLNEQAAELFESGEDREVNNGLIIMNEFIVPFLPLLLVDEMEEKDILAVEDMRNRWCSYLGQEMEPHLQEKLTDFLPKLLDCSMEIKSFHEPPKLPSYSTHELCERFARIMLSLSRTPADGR
How it was run: as §1

USP28 = biological target: T4, USP28 (UniProt Q96RU2)
T4 sequence (whole entry): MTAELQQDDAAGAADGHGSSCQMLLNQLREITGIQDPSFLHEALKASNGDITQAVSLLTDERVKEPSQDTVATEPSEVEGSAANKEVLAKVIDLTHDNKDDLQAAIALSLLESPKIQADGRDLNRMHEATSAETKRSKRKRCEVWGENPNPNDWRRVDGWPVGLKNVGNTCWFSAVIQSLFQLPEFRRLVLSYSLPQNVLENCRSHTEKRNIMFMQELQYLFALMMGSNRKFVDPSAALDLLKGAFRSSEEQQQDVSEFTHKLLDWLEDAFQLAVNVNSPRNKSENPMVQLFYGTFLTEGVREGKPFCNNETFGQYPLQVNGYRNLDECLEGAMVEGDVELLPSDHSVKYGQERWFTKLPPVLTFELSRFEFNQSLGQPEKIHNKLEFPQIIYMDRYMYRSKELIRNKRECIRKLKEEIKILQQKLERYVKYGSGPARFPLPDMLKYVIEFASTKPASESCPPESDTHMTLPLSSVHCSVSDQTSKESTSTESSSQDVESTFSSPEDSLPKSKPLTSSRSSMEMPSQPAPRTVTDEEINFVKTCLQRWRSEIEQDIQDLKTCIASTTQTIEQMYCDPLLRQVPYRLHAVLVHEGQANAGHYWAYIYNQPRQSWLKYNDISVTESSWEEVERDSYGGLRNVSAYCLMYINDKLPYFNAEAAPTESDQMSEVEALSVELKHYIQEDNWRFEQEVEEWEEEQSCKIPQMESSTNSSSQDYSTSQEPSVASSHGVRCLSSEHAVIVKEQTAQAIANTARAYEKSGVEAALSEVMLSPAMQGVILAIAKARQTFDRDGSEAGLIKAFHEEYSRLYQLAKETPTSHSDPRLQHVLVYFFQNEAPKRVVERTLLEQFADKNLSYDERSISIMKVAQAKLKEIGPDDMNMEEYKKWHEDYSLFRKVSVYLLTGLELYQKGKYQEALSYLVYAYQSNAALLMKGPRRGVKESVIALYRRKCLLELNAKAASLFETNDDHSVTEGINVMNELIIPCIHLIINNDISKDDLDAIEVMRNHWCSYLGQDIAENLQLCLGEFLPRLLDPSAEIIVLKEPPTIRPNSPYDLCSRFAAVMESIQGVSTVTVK
How it was run: as §1

Measured: log2 ratio of Biotin-Ahx-Ub-VS probe labelling

Sequence of USP24 (Q9UPU5 whole entry): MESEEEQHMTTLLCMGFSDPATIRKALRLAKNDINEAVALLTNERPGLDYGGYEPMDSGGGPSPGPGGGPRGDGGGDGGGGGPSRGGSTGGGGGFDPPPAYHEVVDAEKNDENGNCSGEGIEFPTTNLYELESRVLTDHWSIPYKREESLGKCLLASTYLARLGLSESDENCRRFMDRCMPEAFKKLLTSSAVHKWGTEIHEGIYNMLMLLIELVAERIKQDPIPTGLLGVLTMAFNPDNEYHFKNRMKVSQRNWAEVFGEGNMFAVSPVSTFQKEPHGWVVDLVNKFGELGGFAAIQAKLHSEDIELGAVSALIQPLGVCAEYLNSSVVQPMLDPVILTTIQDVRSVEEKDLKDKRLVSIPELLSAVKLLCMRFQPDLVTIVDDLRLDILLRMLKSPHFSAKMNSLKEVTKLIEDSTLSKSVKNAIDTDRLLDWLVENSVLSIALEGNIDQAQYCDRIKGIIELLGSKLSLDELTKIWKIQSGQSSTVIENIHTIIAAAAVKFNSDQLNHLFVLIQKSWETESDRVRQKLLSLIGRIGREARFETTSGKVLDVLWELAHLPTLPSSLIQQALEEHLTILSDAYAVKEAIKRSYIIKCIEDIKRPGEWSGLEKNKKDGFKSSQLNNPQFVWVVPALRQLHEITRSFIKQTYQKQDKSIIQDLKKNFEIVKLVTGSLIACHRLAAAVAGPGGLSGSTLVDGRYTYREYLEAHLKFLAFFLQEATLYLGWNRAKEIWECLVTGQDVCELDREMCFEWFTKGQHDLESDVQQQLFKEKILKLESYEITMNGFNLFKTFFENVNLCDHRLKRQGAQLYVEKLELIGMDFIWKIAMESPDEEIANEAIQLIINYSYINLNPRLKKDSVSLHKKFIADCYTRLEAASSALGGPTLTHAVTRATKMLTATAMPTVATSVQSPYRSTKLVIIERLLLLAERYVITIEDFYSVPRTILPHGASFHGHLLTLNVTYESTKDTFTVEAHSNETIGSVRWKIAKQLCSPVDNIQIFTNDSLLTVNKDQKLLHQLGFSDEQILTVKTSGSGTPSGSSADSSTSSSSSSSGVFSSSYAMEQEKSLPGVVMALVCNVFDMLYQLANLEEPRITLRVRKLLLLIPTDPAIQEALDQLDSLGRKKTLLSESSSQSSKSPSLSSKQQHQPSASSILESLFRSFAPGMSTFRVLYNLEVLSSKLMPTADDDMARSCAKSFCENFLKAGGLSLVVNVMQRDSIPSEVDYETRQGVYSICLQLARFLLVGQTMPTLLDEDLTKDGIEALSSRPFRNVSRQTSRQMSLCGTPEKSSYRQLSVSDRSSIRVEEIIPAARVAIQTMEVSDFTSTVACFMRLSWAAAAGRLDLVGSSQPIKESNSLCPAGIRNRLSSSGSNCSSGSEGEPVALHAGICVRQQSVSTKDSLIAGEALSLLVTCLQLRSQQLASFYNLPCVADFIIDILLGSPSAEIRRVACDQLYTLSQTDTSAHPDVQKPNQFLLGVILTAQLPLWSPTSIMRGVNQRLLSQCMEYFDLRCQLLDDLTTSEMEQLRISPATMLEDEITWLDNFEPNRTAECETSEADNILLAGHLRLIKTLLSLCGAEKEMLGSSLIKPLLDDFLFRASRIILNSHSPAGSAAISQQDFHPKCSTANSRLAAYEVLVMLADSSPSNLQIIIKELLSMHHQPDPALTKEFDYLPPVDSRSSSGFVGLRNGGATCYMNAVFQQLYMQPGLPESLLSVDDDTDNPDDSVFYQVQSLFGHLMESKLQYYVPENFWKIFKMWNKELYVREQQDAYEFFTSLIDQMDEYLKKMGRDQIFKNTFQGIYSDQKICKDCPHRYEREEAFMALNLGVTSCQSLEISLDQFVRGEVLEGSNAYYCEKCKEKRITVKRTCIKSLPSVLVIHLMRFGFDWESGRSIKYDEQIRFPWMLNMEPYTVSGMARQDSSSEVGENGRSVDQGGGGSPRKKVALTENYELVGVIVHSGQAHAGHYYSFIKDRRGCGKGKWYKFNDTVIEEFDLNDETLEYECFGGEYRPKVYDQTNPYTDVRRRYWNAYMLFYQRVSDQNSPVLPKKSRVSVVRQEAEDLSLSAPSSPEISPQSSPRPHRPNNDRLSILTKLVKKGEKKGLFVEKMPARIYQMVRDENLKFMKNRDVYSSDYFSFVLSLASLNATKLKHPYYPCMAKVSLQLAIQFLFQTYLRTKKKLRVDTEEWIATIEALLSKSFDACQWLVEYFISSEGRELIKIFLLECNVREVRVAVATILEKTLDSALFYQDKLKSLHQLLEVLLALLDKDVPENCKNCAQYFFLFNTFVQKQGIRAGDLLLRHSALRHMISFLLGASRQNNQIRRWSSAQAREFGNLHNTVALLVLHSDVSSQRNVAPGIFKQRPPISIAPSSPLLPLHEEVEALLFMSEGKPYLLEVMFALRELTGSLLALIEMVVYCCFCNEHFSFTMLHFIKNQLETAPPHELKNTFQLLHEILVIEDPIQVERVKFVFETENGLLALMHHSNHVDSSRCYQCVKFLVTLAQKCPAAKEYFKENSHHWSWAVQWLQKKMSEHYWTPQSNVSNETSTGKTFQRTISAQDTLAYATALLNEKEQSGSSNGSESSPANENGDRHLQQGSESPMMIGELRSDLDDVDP

O=C(CCl)Nc1nnc(CC(F)(F)F)o1
inactive: USP19 -0.39 | USP22 -0.0202 | USP24 -0.372 | USP25 -0.777 | USP28 -0.479
